SMILES strings stand for the structures. The whole screen tested about 390,000 compounds, of which about 17,000 (4.4%) were called active. Roughly 8% stayed inconclusive and do not appear here. Shown is part of a subset that was picked to be rich in actives. A number with no mark means an inactive call. Calls come from the whole dose curve; as a rule, active = well fitted inhibition curve with a large enough effect; inconclusive = small, poorly fitted or top-dose-only effect; inactive = no such curve, though single readings can be large or run the other way.
% is set by controls: 0 for no effect and ±100 for the full control effect; potency is the fitted concentration of half-maximal effect.

Chain of Lysine-specific demethylase 4A (Homo sapiens) (O75164 whole entry, looked up, the tested form may be a part): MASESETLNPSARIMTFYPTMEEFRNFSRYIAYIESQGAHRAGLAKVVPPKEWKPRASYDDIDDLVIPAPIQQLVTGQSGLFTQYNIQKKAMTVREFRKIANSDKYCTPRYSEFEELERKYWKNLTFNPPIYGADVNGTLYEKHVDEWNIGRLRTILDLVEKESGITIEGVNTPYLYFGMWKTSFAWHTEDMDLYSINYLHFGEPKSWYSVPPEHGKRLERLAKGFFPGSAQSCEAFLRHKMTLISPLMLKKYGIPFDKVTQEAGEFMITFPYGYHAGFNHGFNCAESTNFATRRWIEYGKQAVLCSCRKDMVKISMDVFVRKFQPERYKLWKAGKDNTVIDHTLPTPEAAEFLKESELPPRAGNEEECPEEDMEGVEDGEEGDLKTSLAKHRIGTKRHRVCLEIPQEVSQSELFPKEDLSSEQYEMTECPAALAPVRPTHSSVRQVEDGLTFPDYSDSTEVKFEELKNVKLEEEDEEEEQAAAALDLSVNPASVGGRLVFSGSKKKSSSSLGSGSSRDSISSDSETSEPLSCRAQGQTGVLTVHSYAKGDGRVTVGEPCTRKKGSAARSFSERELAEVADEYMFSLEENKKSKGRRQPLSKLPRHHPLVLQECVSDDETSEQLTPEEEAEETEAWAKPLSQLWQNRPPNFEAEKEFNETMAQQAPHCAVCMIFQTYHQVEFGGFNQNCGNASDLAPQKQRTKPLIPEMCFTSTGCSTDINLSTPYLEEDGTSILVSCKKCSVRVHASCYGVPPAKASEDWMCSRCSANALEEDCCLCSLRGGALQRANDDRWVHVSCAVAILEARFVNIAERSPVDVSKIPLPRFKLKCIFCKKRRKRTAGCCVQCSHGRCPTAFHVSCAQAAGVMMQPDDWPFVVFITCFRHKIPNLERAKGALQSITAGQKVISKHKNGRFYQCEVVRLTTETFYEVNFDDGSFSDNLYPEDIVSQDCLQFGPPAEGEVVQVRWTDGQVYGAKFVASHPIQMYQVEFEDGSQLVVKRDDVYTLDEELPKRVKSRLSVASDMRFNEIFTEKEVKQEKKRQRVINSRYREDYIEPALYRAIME

This assay concerns the target Lysine-specific demethylase 4A (Homo sapiens) (UniProt O75164). Description: qHTS Assay for Inhibitors of JMJD2A-Tudor Domain. Note: nearly all actives have a fitted effect of over 50% in size. The note with it: AlphaScreen JMJD2A-Tudor / H3K4me3 peptide binding; series mostly up to 114 µM; activity change, negative = inhibition: at the top concentration. The source says: JMJD2A is a jumonji-domain-containing lysine demethylase that uses Fe(II) together with 2-OG to effect oxidative demethylation of histones. Methylation is one of many […] modification that affect epigenetic transcription. […] It is proposed that the functions of JmjD2A binding to the histones, is to maintain marks after they are installed and to spread the modifications by […], establishing a self-propagating cycle for rapid methylation over a large area of chromatin. […] Thus, small molecule targeting of the JMJD2A-tudor domain interaction with its target methylhistone mark is expected to enable sophisticated experiments probing the fine regulatory pathways leading to selective demethylation of a given methyllysine locus based on the methylation state of adjacent histone marks. A quantitative high throughput AlphaScreen has been developed to identify small molecule inhibitors based on a protocol published by NCGC and SGC [4].
Although AlphaScreen has significant advantages with its utility in a variety of epigenetic target assays, the primary screening data provided in this deposition should be used with caution due to the prevalence of screening artifacts. The top compound concentration tested was high (>100uM) in this assay, which increases number of actives and potential artifacts. An AlphaScreen counterscreen is highly recommended to be run against any putative actives to eliminate non-specific artifacts. Alternatively, one can use other AlphaScreen assays in PubChem to filter out promiscuous hits.
[1] Lee, J. et al. Distinct binding modes specify the recognition of methylated histone H3K4 and H4K20 by JMJD2A-tudor. Nat Struct Mol Biol. 15(1); 109-11. 2008. PMID: 18084306
[2] Yasgar, et al. Compound Management for Quantitative High-Throughput Screening. JALA. 2008 Apr;13(2):79-89. PMID: 18496600
[3] Inglese, et al. Quantitative high-throughput screening: a titration-based approach that efficiently identifies biological activities in large chemical libraries. Proc Natl Acad Sci. 1;103(31):11473-8. 2006. PMID: 16864780
[4] Quinn et al. A homogeneous method for investigation of methyl-dependent protein-protein interactions in epigenetics. Nucleic Acids Res., 38(2):e11. 2010. PMID: […]
[5] Baell,Holloway. New substructure filters for removal of pan assay interference compounds (PAINS) from screening libraries and for their exclusion in bioassays. J Med Chem. 53(7):2719-40. 2010. PMID: 20131845
NIH Molecular Libraries Probe Production Network [MLPCN]
NIH Chemical Genomics Center [NCGC]
Structural Genomics Consortium (SGC)
To each well of a 1,536w plate, 2ul of JMJD2A-Tudor (final 100nM) and 1ul biotinylated histone peptide methylated at Lys4 [b-H3(1-18)K4me3] (final 50nM) were added in 1x PBS buffer, pH 7.4, containing 0.01% Tween-20, using a nanoliter dispenser. Formation of a protein-peptide complex proceeded at room temperature for 30 min. A Kalypsys pin-tool transferred 23nl of library compound solution in DMSO to each well. Following a 30 min incubation of the protein-peptide complex with compounds at room temperature, a mixture of 40 µg/mL each streptavidin-coated donor and nickel chelate acceptor AlphaScreen beads (final 10 µg/mL) was added in a 1ul dispense for a final volume of 4ul, followed by a brief centrifugation (1000 rpm, 1 min). Plates were incubated protected from the light for 20 min at room temperature. Microplates were then read on an EnVision multilabel plate reader using the 1,536 plate HTS AlphaScreen aperture (excitation time 80 ms, measurement time 240 ms).
(Quantitative high-throughput screening tests each substance at several concentrations.)
Turning to `COc1ccc(Cn2c(=O)[nH]c3cc(C(=O)N4CCN(C(=O)c5ccco5)CC4)ccc3c2=O)cc1`, the “activity change, negative = inhibition” value was -15.6%.

Take `COc1ccc(Cl)cc1NC(=O)CCn1c(=O)c2cccn2c2ccccc21`: the “activity change, negative = inhibition” value was -13.8%.

Consider `Cc1ccc(C)c(CNC(=O)c2cc3ccccn3n2)c1`, for which the “activity change, negative = inhibition” value was -3.25%.

`Cc1ccc(C)n1-c1nnc(N2CCC(C(=O)NCc3ccccc3Cl)CC2)s1`: the “activity change, negative = inhibition” value was -13.1%.

As to `COc1cc(Cl)c(NC(=O)C(NS(=O)(=O)c2cccs2)C(C)C)c(OC)c1` (centres undefined), the “activity change, negative = inhibition” value is -6.62%.

With `O=[S+]([O-])(c1ccc(OC(F)(F)F)cc1)N1CCN([S+](=O)([O-])c2ccc3c(c2)OCCO3)CC1`, the “activity change, negative = inhibition” value is -25.3%.

Turning to `CCC1CCCCN1Cc1c(O)ccc2c(=O)c(Oc3ccccc3Cl)c(C(F)(F)F)oc12` (centres undefined), the “activity change, negative = inhibition” value was -3.78%.

As to `O=C(Nc1ccc(OC(F)(F)F)cc1)C1CCCN(S(=O)(=O)c2ccc(Br)s2)C1` (centres undefined), the “activity change, negative = inhibition” value was -1.71%.

Take `O=c1c2ccccc2c(-c2ccc(F)cc2)nn1-c1ccc(C(F)(F)F)cc1`: the “activity change, negative = inhibition” value is 28.6%.

As for `Cc1ccccc1CN1CCC(CNC(=O)c2cc3ccc4cccnc4c3[nH]2)CC1`, the “activity change, negative = inhibition” value was -27.2%.

For the compound `Cc1ccc(-c2cn3c(n2)sc2cc(C(=O)NCc4cccs4)ccc23)c(C)c1`, the “activity change, negative = inhibition” value is 68.4%.

With `COc1cc(NC(=O)Cn2nc(-c3ccc(C)c(C)c3)ccc2=O)cc(OC)c1`, the “activity change, negative = inhibition” value was -12.3%.

For `Cc1ccccc1NC(=O)Cn1c(=O)n(CC2CCC(C(=O)NCCc3ccccc3)CC2)c(=O)c2ccccc21` (centres undefined), the “activity change, negative = inhibition” value was 0.343%.

As to `CCOC(=O)c1cccc(NS(=O)(=O)c2cn(C)c(C)n2)c1`, the “activity change, negative = inhibition” value was -7.67%.

In the case of `Cc1ccc(N2CC(C(=O)Nc3ccc(N(C)C)cc3)CC2=O)cc1Cl` (centres undefined), the “activity change, negative = inhibition” value was -14.2%.

`CCOc1cccc(/C(O)=C2/C(=O)C(=O)N(CCOC)C2c2ccncc2)c1` (centres undefined): the “activity change, negative = inhibition” value is -15.7%.

Regarding `COc1ccc(-c2c3c(=O)n(C)c(=O)n(C)c3c3c(C)nc4ccccc4n23)cc1`, the “activity change, negative = inhibition” value is -2.41%.

As for `CC(OC(=O)c1cc2ccccc2o1)C(=O)Nc1ccc(N2CCOCC2)cc1` (centres undefined), the “activity change, negative = inhibition” value is -14.4%.

Consider `COc1cccc(CC(=O)OCC(=O)NCc2ccc3c(c2)OCO3)c1`, for which the “activity change, negative = inhibition” value is -5.52%.

With `CC(=O)N1c2ccc(S(=O)(=O)N(C)CC(=O)N(C)Cc3ccccc3)cc2CC1C` (centres undefined), the “activity change, negative = inhibition” value was -10.5%.

As to `CCCCSc1ncnc2c1sc1nc(N3CCOCC3)c3c(c12)CCCC3`, the “activity change, negative = inhibition” value is -5.84%.

`COc1ccc(-c2cc(-c3ccc(F)cc3)nc3c2COc2ccccc2-3)cc1`: the “activity change, negative = inhibition” value was 13.4%.

In the case of `COc1ccc(/C(C)=N/NC(=O)c2ccc3nc[nH]c3c2)cc1`, the “activity change, negative = inhibition” value was -1.03%.

In the case of `C#CCOCCOCCOCCNc1nc(N2CCN(C(=O)[C@H](C(C)C)n3cc(CCO)nn3)CC2)nc(N2CCN(C(=O)[C@H](C(C)C)n3cc(CCO)nn3)CC2)n1`, the “activity change, negative = inhibition” value is -7.69%.

`O=C(CN1CCCCCC1)Nc1ccc(Br)cc1[N+](=O)[O-]`: the Potency was 44.7 µM (active).

As to `COC(=O)c1c(NC(=O)c2c(Cl)cnn2C)sc(C)c1C`, the “activity change, negative = inhibition” value was -1.31%.

With `Cc1ccccc1NC(=O)Cn1cc(C(=O)c2cccs2)c2ccccc21`, the “activity change, negative = inhibition” value is 9.97%.

For `Nc1nnnn1/N=C/c1cccs1`, the “activity change, negative = inhibition” value was -10.4%.

Regarding `CCCCCCSc1ccc([C@@H]2[C@@H]3C(=O)N(CC)C(=O)[C@@H]3[C@]3(C(=O)OC)CCCCN23)cc1OC`, the Potency was 56.2 µM (active).

`O=C(CN1CCN(C(=O)c2ccco2)CC1)Nc1ccc(Cl)c(C(F)(F)F)c1`: the “activity change, negative = inhibition” value is 6.53%.

For `O=C1COc2c1ccc(O)c2O`, the Potency was 5.62 µM (active).

Consider `Cc1cccc(C(=O)N2CCc3cc(CNC(=O)Cc4ccc(F)cc4)ccc32)c1`, for which the “activity change, negative = inhibition” value was -23.3%.

Take `O=C(CCc1nc(CN2CCN(S(=O)(=O)c3ccc(Br)cc3)CC2)no1)N1CCCCC1`: the “activity change, negative = inhibition” value is -15.9%.

For `Cc1ccc(CN2C(=O)N/C(=C/c3cc(C)n(-c4ccccn4)c3C)C2=O)cc1`, the “activity change, negative = inhibition” value was -23%.

`Cc1ccc(-c2nc3cccc(C)n3c2Nc2ccc3c(c2)OCCO3)cc1`: the Potency was 11.2 µM (active).

Turning to `COc1cccc(N2CCN(S(=O)(=O)c3cc(Br)cc4c3N(C(=O)C3CC3)CC4)CC2)c1`, the “activity change, negative = inhibition” value was -18.4%.

For the compound `COc1ccccc1CNS(=O)(=O)c1cc(Br)cc2c1N(C(C)=O)C(C)C2` (centres undefined), the “activity change, negative = inhibition” value is -4.44%.

Regarding `Cc1c(Cl)cccc1NC(=O)C(=O)NCCc1csc2nc(-c3ccccc3F)nn12`, the “activity change, negative = inhibition” value was -13.7%.

As for `CCCc1cc(-c2n[nH]c(=S)n2CC)c2ccccc2n1`, the Potency is 79.4 µM (active).

With `COc1ccc(C2C(C#N)=C(N)N(c3ncn[nH]3)C3=C2C(=O)CCC3)cc1` (centres undefined), the activity change, negative = inhibition is -18% [at 11.4 µM].

On to `COCc1c(N)c(C)nc(Cl)c1C#N`, for which the Potency is 11.2 µM (active).

On to `C=CCn1c(CCc2ccc(OC(C)C)cc2)n[nH]c1=S`, for which the “activity change, negative = inhibition” value was -56.8%.

As to `CCc1ccccc1NS(=O)(=O)c1ccc2nc(-c3ccccc3)[nH]c2c1`, the “activity change, negative = inhibition” value is -10.6%.

In the case of `CCOc1cccc(C(=O)Nc2nnc(S(=O)(=O)N(C)c3ccc(C)cc3)s2)c1`, the “activity change, negative = inhibition” value was 5.92%.

Consider `Nc1ccc2c(c1)C(=Cc1cccnc1)c1ccccc1-2`, for which the Potency is 35.5 µM (active).

As for `CC(C)Oc1ccc(NC(=O)c2cc3ccccc3o2)cc1`, the “activity change, negative = inhibition” value was -15.9%.

For `O=C(CSc1nccn1-c1ccc(F)cc1)Nc1cccc2ccccc12`, the Potency is 28.2 µM (active).

In the case of `O=C(COc1ccccc1F)Nc1nc(-c2ccccn2)cs1`, the Potency was 79.4 µM (active).

For `O=C(CNS(=O)(=O)c1cccs1)N1CCN(c2ccccc2Cl)CC1`, the “activity change, negative = inhibition” value is -18.4%.

The values above are taken from PubChem BioAssay AID504339 (National Center for Advancing Translational Sciences (NCATS), 2011).
